Source: PubChem BioAssay
Rows were chosen to be rich in hits. Some 3.7% of all compounds tested hit in one or more screens of this group.
Wnt bcat act = Wnt/beta-catenin pathway activators, primary screen, cell-based, plate reader, single point. Wnt/beta-catenin reporter cell assay, activator. activation, % at 9.35 µM. 300,000 tested, 1.2% active; in the data active = activation above about 30%, passing the limit was not always enough; inconclusive = no clear call, values can overlap the other calls
MITF act = activators of MITF-driven TRPM1 promoter reporter, primary screen, cell-based, SK-MEL-5, luciferase, single point. SK-MEL-5 TRPM1-promoter luciferase, 24 h; % of positive control, neutral wells = 0. activation, % at 12.5 µM. 300,000 tested, 0.75% active;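 active = mean activation of at least 80% with every replicate also reaching 80%; inconclusive = mean reaches 80% but some replicate falls short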
rRNA inh HTS = reduced GFP signal of wild-type E. coli, primary screen, bacterial rRNA inhibitor project, GFP/RFP fluorescence, OD600, single point; E. coli WT GFP vs humanized-ribosome RFP mutants, 24 h; hits give low values; DMSO median 0, no signal -100; GFP signal change (wild-type ribosome), % (concentration not given with the values); 350,000 tested, 1.6% active; AID 720706, 2013;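 active = significant combined selectivity score with lowered wild-type GFP, culture density cut under 30%, mutant RFP and density less affected; inactive = any of these conditions unmet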
esBAF inh = Bmi1 luciferase reporter increase in mESCs, primary screen, esBAF inhibitor project, mouse ES cells, Bmi1 luciferase knock-in, single point; 24 h; 100% = twice the neutral-well signal; reporter increase, % at 12.5 µM; 350,000 tested, 2% active; AID 602393, 2012; in the data active = activation above about 40%; inconclusive = no clear call, values can overlap the other calls;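 note: a rise in the Bmi1 reporter signal indicates esBAF inhibition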
MLL AF4-AF9 inh = inhibitors of AF4 peptide binding to AF9, primary screen, biochemical, AlphaScreen, biotin-AF4 peptide, FLAG-AF9, single point; Protein AF-9 (Homo sapiens), P42568; inhibition, % at 10 µM; 350,000 tested, 0.47% active; AID 651704, 2012;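 active = every replicate reaching a set inhibition limit, whatever the replicate mean, cut at about 25% in these data; inconclusive = mean inhibition reaches that limit but some replicates miss it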
Target sequence (P42568 whole entry, looked up): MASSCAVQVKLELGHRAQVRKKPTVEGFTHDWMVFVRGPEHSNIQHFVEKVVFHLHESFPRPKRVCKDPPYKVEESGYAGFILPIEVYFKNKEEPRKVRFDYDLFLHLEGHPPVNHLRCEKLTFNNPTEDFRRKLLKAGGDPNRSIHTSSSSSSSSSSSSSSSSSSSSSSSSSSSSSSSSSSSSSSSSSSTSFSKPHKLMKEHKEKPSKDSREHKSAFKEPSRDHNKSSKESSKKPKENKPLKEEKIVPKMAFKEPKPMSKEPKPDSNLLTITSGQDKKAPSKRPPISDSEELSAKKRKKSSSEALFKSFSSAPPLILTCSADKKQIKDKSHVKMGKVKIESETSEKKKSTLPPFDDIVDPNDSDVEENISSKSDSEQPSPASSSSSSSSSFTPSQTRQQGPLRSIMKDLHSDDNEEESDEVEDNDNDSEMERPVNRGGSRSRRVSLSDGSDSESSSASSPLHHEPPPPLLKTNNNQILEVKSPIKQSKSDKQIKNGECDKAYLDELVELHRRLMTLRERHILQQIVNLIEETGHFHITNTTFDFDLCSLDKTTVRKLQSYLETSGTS
Numbers stand for hits; - = inactive; ? = inconclusive; . = no result given.

SMILES	Wnt bcat act	MITF act	rRNA inh HTS	esBAF inh	MLL AF4-AF9 inh
C=CCn1cccc(C(=O)Nc2ccc(OC)c(Cl)c2)c1=O	.	-	.	56	.
CC1CCc2cc(F)ccc2N1C(=O)CSc1nnc(-c2cccs2)n1C (stereo not given)	.	-	.	-	.
COc1cc2c(C#N)c(N3CCCC3)nc(N)c2c(N)n1	-	-	-	-	-
C[C@H](CO)N1C[C@H](C)[C@@H](CN(C)C)OCCCC[C@H](C)Oc2ccc(NC(=O)Nc3ccc(F)cc3)cc2C1=O	.	.	-	-	.
Fc1ccc(Cn2cc(C(=S)N3CCOCC3)c3ccccc32)cc1	-	-	-26	-	-
O=C(OCC(=O)c1cccs1)c1ccccc1	-	-	.	47.4	.
O=C(Nc1ccc(Cl)c(Cl)c1)Nc1ccccn1	36.6	-	-	66.7	-
Cc1ccccc1-c1nc2ccccc2[nH]1	.	-	.	58	.
O=C(N/N=C/c1cccc(OCc2ccccc2)c1)c1cccs1	39	.	.	46	.
C=CCNC(=O)C1CC(=O)N(c2ccc(OCc3ccc(F)cc3)cc2)C1 (stereo not given)	37.1	-	-	?	-
COc1ccc(N(CC(=O)Nc2cc(C)ccc2C)S(=O)(=O)c2c(C)noc2C)cc1	-	-	-	-	-
Clc1ccc(-c2nc3ccccc3[nH]2)cn1	-	-	-	50	-
COc1ccc(-c2c(C)nc3c(-c4ccsc4)cnn3c2N)cc1	-	94	-	-	-
COc1cccc2c(=O)c3ccccc3oc12	-	?	-	66	-
S=C(NCc1ccccn1)NN=Cc1ccccn1	-	-	-19	.	-
COc1ccc2c3c([nH]c2c1)[C@@H](CO)N(C(=O)CC1CC1)CC31CCN(Cc2ccncc2)CC1	.	.	-	.	.
O=C(CCc1c[nH]c2ccccc12)Nc1ccc(Nc2ccncc2)cc1	-	.	-	.	.
COc1ccc(C2c3ccsc3CCN2C(=O)C(C)(C)C)cc1 (stereo not given)	-	-	-47	.	-
COCCn1c(SCC(=O)Nc2cc(C)on2)nc2ccccc21	-	-	-	.	-
CC1CCC2(CC1)NC(=O)N(CC(=O)NCCc1c[nH]c3ccccc13)C2=O (stereo not given)	-	-	-	-	-
O=C1c2cccc(NCCNCCO)c2C(=O)c2cccc(NCCNCCO)c21	-	-	-	.	46.0
Oc1ccc(-c2csc(-c3ccccc3)n2)cc1O	-	-	-34	60	-
CN1C[C@@H](O)COC[C@H]2O[C@@H](CC(=O)NC3CCC3)CC[C@@H]21	.	.	-	-	.
CNC(=S)N(CCc1c(C)[nH]c2ccc(F)cc12)Cc1ccco1	-	-	-	-	-
Fc1cccc(Nc2ncnc3c2cnn3-c2ccccc2)c1	-	-	-	56.7	-
SMILES	Wnt bcat act	MITF act	rRNA inh HTS	esBAF inh	MLL AF4-AF9 inh
O=C1CC(c2ccc3c(c2)OCCO3)Oc2ccccc21 (stereo not given)	?	103.7	-	84.4	-
O=C(COc1ccccc1)Nc1nnc(-c2ccco2)o1	-	-	-	-	-
COc1ccc(C(=O)NCCn2ccc3ccccc32)cc1	.	98	.	44	.
CC(C)N=c1scc(-c2ccco2)n1/N=C/c1ccc(O)c(O)c1	.	-	.	-	.
Cc1noc(C)c1-c1ccc(C(=O)NCc2ccccc2)c2occc12	-	.	-	-	-
N#Cc1c(N2CCCC2)nc(N)c2c(N)nc(N3CCCC3)cc12	.	-	.	69	.
CCC(=O)Nc1nnc(SCCN2CCOCC2)s1	-	-	-	.	-
Oc1cc(NCc2cccnc2)ccc1-c1nc2ccccc2o1	86	.	.	78	.
Cc1ccccc1NC(=S)NCCc1c[nH]c2ccccc12	-	-	-24.1	.	-
Cc1cccc(NC(=O)Nc2ccccc2)n1	-	-	-	-	-
CC1=C(C(=O)N2CCOCC2)CC(CC(=O)NCc2ccco2)C(=O)N1Cc1ccccc1 (stereo not given)	-	.	-	-	-
Cc1noc(C)c1C(=O)Nc1nc2ccc(F)cc2s1	58.8	-	-	51.9	-
Cc1nc([N+](=O)[O-])cn1CC(O)c1ccc(Cl)cc1 (stereo not given)	36.9	.	-	.	-
COc1ccc(C2CC(c3ccc4ccccc4c3)=NN2C(=O)COC(=O)C2CCC(=O)N2)cc1 (stereo not given)	45	-	-	.	-
O=S(=O)(N[C@@H]1CC[C@@H](CCn2cc(-c3cccnc3)nn2)O[C@@H]1CO)c1ccccc1	.	.	-	-	-
O=C(O)CCNc1ccc(NCCC(=O)O)c2c1C(=O)c1ccccc1C2=O	-	-	-	.	31.9
COc1ccc(-c2nnc(SCC(=O)N3CCCC3)o2)cc1	-	-	-	45.4	-
COc1cc(O)c(C(=O)/C=C/c2ccccc2)c(OC)c1	-	.	-	53.1	-
COC(=O)[C@@H]1C[C@@]2(Br)c3ccccc3N(S(=O)(=O)c3ccccc3)[C@H]2N1C(=O)OC	-	-	-	-	.
O=C1c2cccc(OCC(=O)N3CCCc4ccccc43)c2CCN1Cc1ccccc1	-	-	-	.	-
O=C(Nc1ccon1)Nc1ccc(F)cc1F	-	-	-	-	-
Cc1ccc(Cc2c(-c3cccc(Cl)c3)nc3ccc(Cl)cn23)cc1	-	.	.	-	-
COc1ccc(N/C(=N/c2nc(C)cc(C)n2)NC(=O)c2ccccc2)cc1	-	-	-20	.	-
COc1ccc(CNC(=O)Cn2cccc2C(=O)c2ccccc2)cc1	-	-	-	53.0	-
CCCC(=O)NC(c1ccc(OC)cc1)c1c(O)ccc2ccccc12 (stereo not given)	-	-	-27.1	-	-
SMILES	Wnt bcat act	MITF act	rRNA inh HTS	esBAF inh	MLL AF4-AF9 inh
Oc1ccc(-c2nnc(-c3ccc(O)cc3)nn2)cc1	76.9	.	.	-	.
Cc1ccc(S(=O)(=O)N2C[C@H]3[C@H]4C(=O)N(c5ccccc5)C(=O)[C@H]4C[C@H](OC(=O)Nc4c(C)noc4C)[C@@]3(O)C2)cc1	-	.	-2.8	-	-
Cc1c(C=O)c2cc(OCc3ccccc3)ccc2n1C	-	.	-	70	-
C[C@H](CO)N1C[C@H](C)[C@H](CN(C)Cc2ccccc2)Oc2ccc(N(C)C)cc2C1=O	.	.	-	-	-
Cc1ccc(NCC(=O)N/N=C\C(Br)=C\c2ccccc2)cc1	-	-	-	55	-
CC[C@@H](C)[C@@H]1CN([C@@H](C)CN2CCC[C@H]2CN2C(N)=NC[C@H]2CC(C)C)C(=N)N1CCc1ccc(Cl)c(Cl)c1	-	-	-	-	-
O=C(Nc1ccc(F)cc1)/C(Cl)=C/c1ccccc1	-	84	-	48	-
O=C(NC1CCCCCCC1)NC1CCCCC1	58	91	.	.	.
COc1cccc(C(=O)Nc2ccccc2)c1	.	.	.	52	.
CN1C(=O)c2cc(NC(=O)Cc3ccccc3)ccc2OC[C@@H]2O[C@H](CC(=O)NC3CCC3)CC[C@@H]21	.	.	-	-	-
CC/C(=C(\c1ccc(O)cc1)c1ccc(OCCN(C)C)cc1)c1ccccc1	-	-	-	-	-
CCC(C(=O)Nc1cccc(OC)c1)n1nc(C)c2c(C)n(-c3ccccc3)nc2c1=O (stereo not given)	-	-	-	-	-
CC(C)NC(=O)Nc1cccc2c1O[C@H](CN(C)Cc1ccc(C(F)(F)F)cc1)[C@H](C)CN([C@H](C)CO)C2=O	.	.	-	-	-
CC(C)CCN1CCN(Cc2cc3ccccc3[nH]2)CC1CCO (stereo not given)	-	.	-	-	-
N#Cc1nc(COc2ccccc2Cl)oc1N1CCCC1	-	-	.	.	26.3
Cn1nnc(NC(=O)c2ccc(C(C)(C)C)cc2)n1	.	.	.	46	.
